The source of these data is PMC7862700, “An all-to-all approach to the identification of sequence-specific readers for epigenetic DNA modifications on cytosine”.

Assay in all cases: DAPPL (digital affinity profiling via proximity ligation, sequencing); 10 mM Tris-HCl pH 7.5, 50 mM NaCl, 1 mM DTT, 4% glycerol, room temperature, 30 min; GST-TFs on glutathione beads, 16-mer random dsDNA library, 0.1% formaldehyde crosslink after washing; high values mean tight binding
Assay [1] has as its target T1, FEV (Homo sapiens, UniProt Q99581 1-238).
T1 sequence: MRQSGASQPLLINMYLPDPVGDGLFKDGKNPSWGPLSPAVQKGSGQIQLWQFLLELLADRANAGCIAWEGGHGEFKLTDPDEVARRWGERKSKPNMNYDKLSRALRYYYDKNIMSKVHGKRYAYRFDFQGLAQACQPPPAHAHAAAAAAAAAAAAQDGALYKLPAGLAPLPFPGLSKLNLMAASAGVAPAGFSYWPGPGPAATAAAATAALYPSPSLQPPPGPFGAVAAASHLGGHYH
To be noted: protein: recombinant; tags: N-terminal GST; dsDNA, one strand shown. The method in brief: (§1)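 In yeast, human transcription factors were expressed with a GST fusion, then pulled down on glutathione beads and given DNA barcodes. Pooled with a tag-only sample, they were exposed to 200 nmole of a 16-mer random double-stranded DNA library (Tris/NaCl/DTT/glycerol buffer, room temperature, 30 min), washed, crosslinked with 0.1% formaldehyde, proximity-ligated using BsaI/T4 ligase for 1 h at 37 °C, PCR-amplified and read on an Illumina NextSeq500. Each hexamer's frequency of reads for a factor, divided by the matching frequency for the tag-only sample, gives the binding signal.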

For assay [2], the target named is ETV5 (Homo sapiens, UniProt P41161 1-510). The settings on record: protein: recombinant; tags: N-terminal GST; dsDNA, one strand shown. In outline: as §1
ETV5, sequence (P41161 whole entry): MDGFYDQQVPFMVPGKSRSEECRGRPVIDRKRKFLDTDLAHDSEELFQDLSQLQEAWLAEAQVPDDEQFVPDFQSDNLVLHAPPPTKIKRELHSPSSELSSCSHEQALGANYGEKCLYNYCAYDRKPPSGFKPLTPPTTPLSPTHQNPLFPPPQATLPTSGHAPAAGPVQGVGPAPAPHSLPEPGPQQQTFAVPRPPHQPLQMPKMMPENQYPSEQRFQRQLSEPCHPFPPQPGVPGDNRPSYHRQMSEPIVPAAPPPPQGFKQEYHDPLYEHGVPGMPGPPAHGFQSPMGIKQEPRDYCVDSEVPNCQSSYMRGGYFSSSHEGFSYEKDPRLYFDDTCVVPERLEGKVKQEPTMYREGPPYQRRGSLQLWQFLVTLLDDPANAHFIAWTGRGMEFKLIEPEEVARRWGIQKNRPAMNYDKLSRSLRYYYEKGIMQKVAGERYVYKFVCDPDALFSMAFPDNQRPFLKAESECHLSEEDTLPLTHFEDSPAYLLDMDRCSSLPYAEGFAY
Assay [3] addresses HSF1 (Homo sapiens, UniProt Q00613 1-529). To be noted: protein: recombinant; tags: N-terminal GST; chain copies: 3; dsDNA, one strand shown. In outline:
as §1

Assay [4] deals with T2, SPIC (Homo sapiens, UniProt Q8N5J4 1-248).
T2 sequence: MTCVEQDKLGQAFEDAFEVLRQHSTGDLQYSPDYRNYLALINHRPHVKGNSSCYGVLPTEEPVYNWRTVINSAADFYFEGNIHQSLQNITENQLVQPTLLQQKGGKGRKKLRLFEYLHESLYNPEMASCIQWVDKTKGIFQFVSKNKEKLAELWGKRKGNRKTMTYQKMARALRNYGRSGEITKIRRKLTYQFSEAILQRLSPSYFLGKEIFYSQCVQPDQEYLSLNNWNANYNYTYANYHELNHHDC
The settings on record: protein: recombinant; tags: N-terminal GST; dsDNA, one strand shown. In outline:
as §1

For assay [5], the target named is ELF4 (Homo sapiens, UniProt Q99607 1-663). To be noted: protein: recombinant; tags: N-terminal GST; dsDNA, one strand shown. In outline: as §1
ELF4, sequence (Q99607 whole entry): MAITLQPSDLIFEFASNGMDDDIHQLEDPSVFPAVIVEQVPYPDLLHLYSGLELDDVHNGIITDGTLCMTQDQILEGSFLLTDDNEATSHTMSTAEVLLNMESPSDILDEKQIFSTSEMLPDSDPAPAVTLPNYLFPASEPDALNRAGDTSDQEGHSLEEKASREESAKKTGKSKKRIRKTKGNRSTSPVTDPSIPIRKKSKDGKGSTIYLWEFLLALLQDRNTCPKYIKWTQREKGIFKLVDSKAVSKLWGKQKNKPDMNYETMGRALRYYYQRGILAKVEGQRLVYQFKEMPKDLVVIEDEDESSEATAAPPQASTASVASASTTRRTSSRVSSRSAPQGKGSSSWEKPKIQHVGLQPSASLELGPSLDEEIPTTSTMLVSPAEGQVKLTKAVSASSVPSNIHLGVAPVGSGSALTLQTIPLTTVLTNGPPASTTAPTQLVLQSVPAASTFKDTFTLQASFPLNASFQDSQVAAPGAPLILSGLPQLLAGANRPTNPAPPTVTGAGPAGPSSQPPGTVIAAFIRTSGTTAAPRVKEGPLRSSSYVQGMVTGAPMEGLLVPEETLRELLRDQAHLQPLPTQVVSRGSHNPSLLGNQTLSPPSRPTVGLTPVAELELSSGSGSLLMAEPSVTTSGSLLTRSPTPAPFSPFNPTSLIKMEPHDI
For assay [6], the target named is T3, ELK4 (Homo sapiens, UniProt P28324-2 1-405).
T3 sequence: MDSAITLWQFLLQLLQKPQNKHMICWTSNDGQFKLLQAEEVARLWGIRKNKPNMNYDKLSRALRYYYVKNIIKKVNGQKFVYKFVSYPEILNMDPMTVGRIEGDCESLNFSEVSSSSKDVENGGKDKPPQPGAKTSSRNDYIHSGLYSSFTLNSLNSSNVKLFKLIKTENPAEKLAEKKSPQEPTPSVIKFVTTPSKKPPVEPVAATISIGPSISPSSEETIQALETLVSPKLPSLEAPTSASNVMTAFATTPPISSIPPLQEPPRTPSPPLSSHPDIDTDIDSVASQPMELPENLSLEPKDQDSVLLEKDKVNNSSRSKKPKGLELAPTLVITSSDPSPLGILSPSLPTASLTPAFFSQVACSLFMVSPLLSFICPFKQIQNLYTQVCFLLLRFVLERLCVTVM
To be noted: protein: recombinant; tags: N-terminal GST; dsDNA, one strand shown. In outline: as §1

Assay [7] has as its target T4, ETV2 (Homo sapiens, UniProt O00321 1-342).
T4 sequence: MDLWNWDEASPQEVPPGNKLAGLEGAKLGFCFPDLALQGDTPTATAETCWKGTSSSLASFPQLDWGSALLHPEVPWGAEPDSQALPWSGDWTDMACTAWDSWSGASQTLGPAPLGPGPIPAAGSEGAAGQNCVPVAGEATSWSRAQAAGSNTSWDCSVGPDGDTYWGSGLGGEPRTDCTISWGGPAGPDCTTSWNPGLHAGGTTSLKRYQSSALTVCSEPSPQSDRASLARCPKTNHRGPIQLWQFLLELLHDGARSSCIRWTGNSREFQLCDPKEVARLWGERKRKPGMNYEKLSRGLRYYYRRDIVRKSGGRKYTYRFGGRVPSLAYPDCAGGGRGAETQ
To be noted: protein: recombinant; tags: N-terminal GST; dsDNA, one strand shown. In outline:
as §1

Assay [8] deals with T5, ELF3 (Homo sapiens, UniProt P78545 1-371).
T5 sequence: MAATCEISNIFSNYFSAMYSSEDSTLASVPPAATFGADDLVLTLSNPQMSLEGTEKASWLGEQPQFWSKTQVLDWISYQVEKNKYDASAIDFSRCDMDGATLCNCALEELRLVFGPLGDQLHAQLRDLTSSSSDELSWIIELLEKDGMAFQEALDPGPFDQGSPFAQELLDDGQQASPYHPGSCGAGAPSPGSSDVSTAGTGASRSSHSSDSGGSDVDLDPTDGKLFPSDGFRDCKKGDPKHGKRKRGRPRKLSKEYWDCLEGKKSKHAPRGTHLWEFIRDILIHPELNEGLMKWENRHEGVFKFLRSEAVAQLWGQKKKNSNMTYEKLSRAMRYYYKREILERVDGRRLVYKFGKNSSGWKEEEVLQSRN
The settings on record: protein: recombinant; tags: N-terminal GST; dsDNA, one strand shown. In outline: as §1

The target of assay [9] is CRX (Homo sapiens, UniProt O43186 1-299). The settings on record: protein: recombinant; tags: N-terminal GST; dsDNA, one strand shown. In outline: as §1
CRX, sequence (O43186 whole entry): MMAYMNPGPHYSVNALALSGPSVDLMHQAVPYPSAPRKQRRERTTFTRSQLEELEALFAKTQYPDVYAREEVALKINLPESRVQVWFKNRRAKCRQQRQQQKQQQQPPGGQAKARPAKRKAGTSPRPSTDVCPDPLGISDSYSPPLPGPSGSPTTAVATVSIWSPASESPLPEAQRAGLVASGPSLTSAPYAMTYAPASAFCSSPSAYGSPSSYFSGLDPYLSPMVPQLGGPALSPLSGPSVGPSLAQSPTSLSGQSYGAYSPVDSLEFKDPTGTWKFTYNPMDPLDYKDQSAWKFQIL
Assay [10] concerns the target ETV1 (Homo sapiens, UniProt P50549 1-477). The settings on record: protein: recombinant; tags: N-terminal GST; dsDNA, one strand shown. In outline:
as §1

Assay [11] deals with T6, ERF (Homo sapiens, UniProt P50548 1-548).
T6 sequence: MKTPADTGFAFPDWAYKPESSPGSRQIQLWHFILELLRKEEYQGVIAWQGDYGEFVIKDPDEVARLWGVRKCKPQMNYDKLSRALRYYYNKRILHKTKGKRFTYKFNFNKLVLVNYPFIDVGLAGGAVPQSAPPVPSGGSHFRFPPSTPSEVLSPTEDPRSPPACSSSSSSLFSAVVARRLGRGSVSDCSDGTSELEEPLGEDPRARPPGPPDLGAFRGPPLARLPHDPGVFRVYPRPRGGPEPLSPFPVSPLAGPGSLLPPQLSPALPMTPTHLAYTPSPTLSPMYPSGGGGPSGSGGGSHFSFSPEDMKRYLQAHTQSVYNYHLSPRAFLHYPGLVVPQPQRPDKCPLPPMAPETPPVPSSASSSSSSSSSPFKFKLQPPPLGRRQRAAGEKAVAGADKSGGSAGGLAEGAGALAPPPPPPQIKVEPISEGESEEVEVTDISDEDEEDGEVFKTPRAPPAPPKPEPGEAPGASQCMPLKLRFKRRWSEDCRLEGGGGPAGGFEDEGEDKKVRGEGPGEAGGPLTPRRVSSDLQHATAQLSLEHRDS
The settings on record: protein: recombinant; tags: N-terminal GST; dsDNA, one strand shown. In outline:
as §1

Assay [12] concerns the target T7, ETV3L (Homo sapiens, UniProt Q6ZN32 1-361).
T7 sequence: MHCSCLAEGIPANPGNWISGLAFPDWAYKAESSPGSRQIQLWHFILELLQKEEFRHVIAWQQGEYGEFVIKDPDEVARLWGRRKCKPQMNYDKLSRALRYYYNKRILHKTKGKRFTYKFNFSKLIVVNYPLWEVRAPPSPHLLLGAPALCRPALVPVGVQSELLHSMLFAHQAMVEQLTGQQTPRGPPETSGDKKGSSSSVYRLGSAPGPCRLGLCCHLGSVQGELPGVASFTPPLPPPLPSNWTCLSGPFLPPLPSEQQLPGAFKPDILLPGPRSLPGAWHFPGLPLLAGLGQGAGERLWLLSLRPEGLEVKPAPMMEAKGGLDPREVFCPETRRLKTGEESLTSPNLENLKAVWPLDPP
To be noted: protein: recombinant; tags: N-terminal GST; dsDNA, one strand shown. The method in brief: as §1

In assay [13] the target is T8, ETS2 (Homo sapiens, UniProt P15036 1-469).
T8 sequence: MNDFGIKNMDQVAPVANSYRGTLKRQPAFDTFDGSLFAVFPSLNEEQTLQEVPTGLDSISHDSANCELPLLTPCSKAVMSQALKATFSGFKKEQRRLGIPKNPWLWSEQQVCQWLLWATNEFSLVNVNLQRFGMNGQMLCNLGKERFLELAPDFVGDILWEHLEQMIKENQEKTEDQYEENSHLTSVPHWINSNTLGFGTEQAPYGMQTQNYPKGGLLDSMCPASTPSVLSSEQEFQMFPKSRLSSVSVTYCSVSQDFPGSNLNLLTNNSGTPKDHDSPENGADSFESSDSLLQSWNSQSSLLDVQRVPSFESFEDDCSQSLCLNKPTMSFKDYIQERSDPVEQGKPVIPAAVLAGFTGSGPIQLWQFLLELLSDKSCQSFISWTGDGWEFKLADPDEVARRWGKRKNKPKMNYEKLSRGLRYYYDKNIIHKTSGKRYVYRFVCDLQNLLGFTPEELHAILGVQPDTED
The settings on record: protein: recombinant; tags: N-terminal GST; dsDNA, one strand shown. In outline: as §1

The target in assay [14] is T9, SPDEF (Homo sapiens, UniProt O95238 1-335).
T9 sequence: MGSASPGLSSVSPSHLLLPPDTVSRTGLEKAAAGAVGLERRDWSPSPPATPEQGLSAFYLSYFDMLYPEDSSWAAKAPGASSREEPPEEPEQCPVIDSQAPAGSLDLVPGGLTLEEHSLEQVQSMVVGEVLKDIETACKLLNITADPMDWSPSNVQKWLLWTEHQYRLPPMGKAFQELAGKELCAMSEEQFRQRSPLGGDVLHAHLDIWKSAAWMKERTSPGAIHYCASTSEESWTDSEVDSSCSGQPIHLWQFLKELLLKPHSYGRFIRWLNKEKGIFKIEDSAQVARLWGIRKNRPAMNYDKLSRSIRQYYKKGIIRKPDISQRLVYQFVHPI
To be noted: protein: recombinant; tags: N-terminal GST; dsDNA, one strand shown. In outline:
as §1

Assay [15] has as its target T10, ETV7 (Homo sapiens, UniProt Q9Y603 1-341).
T10 sequence: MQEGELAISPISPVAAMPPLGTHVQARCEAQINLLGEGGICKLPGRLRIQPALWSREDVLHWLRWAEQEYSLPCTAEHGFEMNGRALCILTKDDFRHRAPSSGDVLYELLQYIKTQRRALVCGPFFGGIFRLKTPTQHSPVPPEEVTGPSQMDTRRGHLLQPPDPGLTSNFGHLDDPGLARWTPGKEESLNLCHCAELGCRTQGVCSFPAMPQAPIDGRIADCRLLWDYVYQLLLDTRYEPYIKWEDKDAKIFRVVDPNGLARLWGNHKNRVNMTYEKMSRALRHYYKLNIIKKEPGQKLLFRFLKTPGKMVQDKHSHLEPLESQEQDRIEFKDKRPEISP
The settings on record: protein: recombinant; tags: N-terminal GST; dsDNA, one strand shown. The method in brief: as §1

Assay [16] deals with T11, ELF5 (Homo sapiens, UniProt Q9UKW6-2 1-255).
T11 sequence: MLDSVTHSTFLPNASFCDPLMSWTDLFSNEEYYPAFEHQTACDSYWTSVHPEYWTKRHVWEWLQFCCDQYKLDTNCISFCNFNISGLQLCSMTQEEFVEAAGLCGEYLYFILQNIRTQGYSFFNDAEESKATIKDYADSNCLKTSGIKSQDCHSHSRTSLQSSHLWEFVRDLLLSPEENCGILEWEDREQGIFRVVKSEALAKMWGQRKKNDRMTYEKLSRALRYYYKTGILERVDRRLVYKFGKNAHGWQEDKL
The settings on record: protein: recombinant; tags: N-terminal GST; dsDNA, one strand shown. In outline:
as §1

Assay [17] has as its target T12, ETV3 (Homo sapiens, UniProt P41162-2 1-143).
T12 sequence: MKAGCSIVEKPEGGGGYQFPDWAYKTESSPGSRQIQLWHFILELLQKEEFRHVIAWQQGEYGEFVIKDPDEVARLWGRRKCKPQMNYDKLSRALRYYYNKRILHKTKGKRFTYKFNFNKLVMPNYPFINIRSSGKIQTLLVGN
The settings on record: protein: recombinant; tags: N-terminal GST; dsDNA, one strand shown. In outline: as §1

Assay [18] deals with ETV6 (Homo sapiens, UniProt P41212 1-452). The settings on record: protein: recombinant; tags: N-terminal GST; dsDNA, one strand shown. The method in brief: as §1
ETV6, sequence (P41212 whole entry): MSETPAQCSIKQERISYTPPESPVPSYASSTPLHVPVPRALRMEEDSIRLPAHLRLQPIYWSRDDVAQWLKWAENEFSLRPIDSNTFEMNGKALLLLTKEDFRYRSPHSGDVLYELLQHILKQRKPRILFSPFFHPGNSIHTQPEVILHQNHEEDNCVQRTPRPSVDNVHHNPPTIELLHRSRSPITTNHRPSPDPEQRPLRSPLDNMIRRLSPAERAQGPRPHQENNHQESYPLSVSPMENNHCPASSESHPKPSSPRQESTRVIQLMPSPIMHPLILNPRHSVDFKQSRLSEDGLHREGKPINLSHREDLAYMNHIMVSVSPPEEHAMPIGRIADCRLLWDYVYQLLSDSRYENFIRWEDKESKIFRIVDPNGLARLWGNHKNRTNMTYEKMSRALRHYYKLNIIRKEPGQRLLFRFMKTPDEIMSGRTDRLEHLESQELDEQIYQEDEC

ETV1, sequence (P50549 whole entry): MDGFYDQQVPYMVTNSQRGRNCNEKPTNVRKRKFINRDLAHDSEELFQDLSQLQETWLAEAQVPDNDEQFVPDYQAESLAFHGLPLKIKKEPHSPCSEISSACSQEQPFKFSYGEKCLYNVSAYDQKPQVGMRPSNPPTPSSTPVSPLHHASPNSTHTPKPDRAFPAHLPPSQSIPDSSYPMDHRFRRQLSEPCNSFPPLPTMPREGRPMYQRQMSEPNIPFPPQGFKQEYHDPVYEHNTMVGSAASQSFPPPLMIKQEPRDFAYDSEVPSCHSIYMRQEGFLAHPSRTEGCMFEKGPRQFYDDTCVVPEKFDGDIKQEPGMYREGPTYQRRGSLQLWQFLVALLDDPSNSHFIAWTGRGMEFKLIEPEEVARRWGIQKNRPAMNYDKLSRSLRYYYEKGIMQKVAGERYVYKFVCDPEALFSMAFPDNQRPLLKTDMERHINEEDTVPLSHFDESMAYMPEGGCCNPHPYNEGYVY
HSF1, sequence (Q00613 whole entry): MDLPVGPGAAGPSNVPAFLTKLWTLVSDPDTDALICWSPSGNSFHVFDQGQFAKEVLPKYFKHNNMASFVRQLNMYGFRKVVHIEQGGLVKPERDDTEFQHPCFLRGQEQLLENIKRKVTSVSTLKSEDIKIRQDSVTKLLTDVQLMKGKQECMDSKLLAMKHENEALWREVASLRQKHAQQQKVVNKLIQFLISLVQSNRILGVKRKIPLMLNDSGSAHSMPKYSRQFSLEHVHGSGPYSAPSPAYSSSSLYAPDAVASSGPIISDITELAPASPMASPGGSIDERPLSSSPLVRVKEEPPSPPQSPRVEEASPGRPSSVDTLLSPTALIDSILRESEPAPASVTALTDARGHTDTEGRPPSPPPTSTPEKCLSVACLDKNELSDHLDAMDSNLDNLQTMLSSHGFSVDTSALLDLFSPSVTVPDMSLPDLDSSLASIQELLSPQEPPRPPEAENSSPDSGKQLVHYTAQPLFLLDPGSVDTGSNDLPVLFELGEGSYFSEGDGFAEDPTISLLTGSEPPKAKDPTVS

Turning to CTGCGC, the binding signal in assay [1] was 1.38 fold enrichment (6-mer frequency, TF over GST control); in [2], 1.34 fold enrichment (6-mer frequency, TF over GST control); in [3], 1.1 fold enrichment (6-mer frequency, TF over GST control); in assay [4], 1.22 fold enrichment (6-mer frequency, TF over GST control); in assay [5], 1.32 fold enrichment (6-mer frequency, TF over GST control); in assay [6], 1.2 fold enrichment (6-mer frequency, TF over GST control). For the same sequence, the binding signal in assay [7] is 1.46 fold enrichment (6-mer frequency, TF over GST control); in assay [8], 1.27 fold enrichment (6-mer frequency, TF over GST control); in [9] it was 1.11 fold enrichment (6-mer frequency, TF over GST control); in assay [10], 1.58 fold enrichment (6-mer frequency, TF over GST control); in assay [11], 1.34 fold enrichment (6-mer frequency, TF over GST control); in assay [12], 1.33 fold enrichment (6-mer frequency, TF over GST control). For the same sequence, the binding signal in assay [13] was 1.46 fold enrichment (6-mer frequency, TF over GST control); in [14] it was 1.12 fold enrichment (6-mer frequency, TF over GST control); in assay [15], 1.23 fold enrichment (6-mer frequency, TF over GST control); in assay [16], 1.26 fold enrichment (6-mer frequency, TF over GST control); in [17], 1.32 fold enrichment (6-mer frequency, TF over GST control); in [18] it was 1.27 fold enrichment (6-mer frequency, TF over GST control).
